Compound activity (PubChem BioAssay)
Compounds with a hit are over-represented: about 3.6% of the library has one in this group of screens.
AmpC no deterg – AmpC beta-lactamase inhibition without detergent; P00811; AID 485341; Potency, µM (top dose mostly 57.1 µM), without a hit: top-dose activity change, negative = inhibition, actives largely listed as inhibitors; actives 0.52% (n = 330,000); AmpC nitrocefin hydrolysis, absorbance 480 nm, 0.0001% Triton;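 note: plate controls were no compound for no effect and no enzyme for full effect; nearly all actives have a fitted effect of over 20% in size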
Target sequence (P00811 whole entry, looked up): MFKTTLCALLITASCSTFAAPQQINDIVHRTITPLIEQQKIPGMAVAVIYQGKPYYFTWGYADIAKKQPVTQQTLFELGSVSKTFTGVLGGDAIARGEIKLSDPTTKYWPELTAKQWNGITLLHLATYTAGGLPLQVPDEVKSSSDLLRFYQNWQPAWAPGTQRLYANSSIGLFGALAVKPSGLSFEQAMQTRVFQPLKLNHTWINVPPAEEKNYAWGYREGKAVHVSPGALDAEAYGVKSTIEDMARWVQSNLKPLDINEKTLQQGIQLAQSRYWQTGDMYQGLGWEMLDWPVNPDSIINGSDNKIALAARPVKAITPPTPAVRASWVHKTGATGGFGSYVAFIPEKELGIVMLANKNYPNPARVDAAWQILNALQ
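20 mM phosphate pH 7.0 + 0.01% (detergent screen) or 0.0001% Triton X-100; 5.3 nM AmpC reagent; cpd preinc 15 min RT; nitrocefin (800 uM stock) to start; A480 q20 s × 4 min; Activity was normalised to no-enzyme and no-compound control wells.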
AmpC detergent – AmpC beta-lactamase inhibition with detergent present; AmpC hydrolysis of nitrocefin, absorbance 480 nm, 0.01% Triton; Potency, µM (titrated, usually from 114 µM), for the others: at the highest dose activity change, negative = inhibition, usual class: inhibitors; actives 0.041% (n = 370,000);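 note: 0% = no-compound wells and -100% = no-enzyme wells; nearly all actives have a fitted effect of over 25% in size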
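20 mM phosphate pH 7.0 + 0.01% (detergent screen) or 0.0001% Triton X-100; 5.3 nM AmpC reagent; cpd preinc 15 min RT; nitrocefin (800 uM stock) to start; A480 q20 s × 4 min; Activity was normalised to no-enzyme and no-compound control wells.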
Sm TGR inh – blocks Schistosoma mansoni thioredoxin glutathione reductase. Q962Y6. purified TGR, DTNB reduction, TNB absorbance 405 nm. Potency, µM (series often up to 114 µM), without a hit: at the highest dose activity change, negative = inhibition, actives largely listed as inhibitors. actives 3% (n = 360,000). AID 485364; note: nearly all actives have a fitted effect of over 60% in size
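First, TGR (20 nM dispensed) and NADPH were mixed with compound. Second, a 15 min room-temperature incubation followed. Third, further NADPH and then DTNB were added to start the reaction. Finally, TNB absorbance was monitored kinetically.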
FBPA Giardia inh – blocks Giardia fructose-bisphosphate aldolase activity. Potency, µM (series often up to 59.6 µM), inactives show at the top dose activity, negative = inhibition, hits mostly inhibitors. purified Giardia FBPA. AID 2451. actives 0.71% (n = 290,000); note: nearly all actives have a fitted effect of over 55% in size
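Giardia FBPA (40 nM reagent) was preincubated 10 min at RT with compound (up to 57.5 uM final), then substrate plus GAPDH/TPI/NAD/arsenate coupling system with diaphorase/resazurin was added; resorufin fluorescence (525/598 nm) was read after 20 min.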
Active calls of the source: *; ? = inconclusive; · = no result shown; [ ] = dose if it differs, or a comment. Calls come from the whole dose curve; as a rule, active = well fitted curve in the direction sought with a large enough effect; inconclusive = small, poorly fitted or top-dose-only effect, or another doubt; inactive = no such curve, though single readings can be large; an effect the other way counts as inactive or inconclusive. Unless noted, % is set by controls: 0 for no effect and ±100 for the full control effect; potency is the fitted concentration of half-maximal effect.

SMILES	AmpC no deterg	AmpC detergent	Sm TGR inh	FBPA Giardia inh
CCOc1ccccc1/C=C/C(=O)NCC(=O)N1CCC(N(C)C2CCCCC2C)CC1 (stereo unspecified)	15%	-2%	6.3µM*	·
O=C1CC(SC2=NCCS2)C(=O)N1c1ccc(Br)cc1 (stereo unspecified)	-54%	-10%	56µM*	4%
Cc1ccc(NC2CC(=O)N(c3ccc(C)cc3)C2=O)cc1 (stereo unspecified)	-2%	-1%	-28%	8%
Cn1c2ccccc2c2c(C(=O)O)cn(C3CCCC3)c(=O)c21	-9%	?	2%	-13%
CCOC(=O)Cn1c(=O)cc(C)c2c(C)nn(-c3cccc(F)c3)c21	·	26%	0%	·
COc1ccc(CN(Cc2ccco2)c2cnc(S(C)(=O)=O)nc2C(=O)Nc2ccc(F)cc2)cc1	·	-1%	-7%	·
CN(C)CCCOC(=O)c1cc2ccccc2o1	-12%	3%	?	-9%
Clc1ccc2c(c1)[C@H]1OCC[C@H]1[C@@H](c1ccco1)N2	-16%	-6%	40µM*	-28%
COc1ccc(CCNC(=O)CSc2ccc(-c3ccncc3)nn2)cc1	-23%	6%	0%	0%
Cc1ccc(NC(=O)c2cccc(NC(=O)/C=C/c3ccco3)c2)cc1C	-55%	?	45µM*	-3%
Cc1cc(Br)ccc1SCC(=O)OCC(=O)NCc1ccco1	-11%	2%	25µM*	-12%
O=C(O)CSc1cc(NS(=O)(=O)c2ccc(Cl)cc2)c2ccccc2c1O	-46%	5%	7.1µM*	4µM*
Cc1cc(C)nc(SCc2nnc(SCC(=O)Nc3ccc(C)c(C)c3)n2Cc2ccco2)n1	96%	2%	?	16%
O=C(NC1CCCCC1)C(c1cccs1)N(C(=O)c1ccccn1)c1ccccc1 (stereo unspecified)	-11%	-17%	-3%	0%
O=C(Nc1ccccc1[N+](=O)[O-])c1cccc(N2C(=O)CCC2=O)c1	-6%	-1%	4%	1%
C=CCN1C(=O)C(Cc2ccc(OC)cc2)S/C1=N/N=C/c1ccco1 (stereo unspecified)	-2%	0%	40µM*	-11%
COc1cccc(CC2(CO)CCN(Cc3ccc4cccc(F)c4n3)CC2)c1	69%	8%	4%	-4%
OCc1cc(-c2ccccn2)no1	1%	?	-13%	·
O=c1c(/C=N/Nc2ccccc2)c(Sc2nnnn2-c2ccccc2)nc2ccccn12	-2%	-8%	?	9%
COC(=O)CSc1nnc(-c2ccco2)n1Cc1ccco1	1%	-8%	13µM*	-7%
O=c1c(C(c2nnnn2C2CCCCC2)N2CCCCC2)coc2ccc(Cl)cc12 (stereo unspecified)	-13%	-2%	28µM*	4%
COc1ccc(C(=O)n2nc(-c3ccco3)nc2N)cc1	-16%	5%	32µM*	24%
O=C(NCc1ccco1)/C(=C/c1ccco1)NC(=O)c1ccco1	-25%	6%	25µM*	-24%
COc1ccc(C2/C=C\CN(CC(C)C)C(C)C(=O)N2Cc2ccc(F)cc2)cc1 (stereo unspecified)	·	·	·	-1%
O=C(CSc1ccc2ccccc2c1)N1CCN(c2ccc(O)cc2)CC1	-22%	4%	50µM*	-12%
SMILES	AmpC no deterg	AmpC detergent	Sm TGR inh	FBPA Giardia inh
Cc1cccc(NC(=O)c2nc(S(C)(=O)=O)ncc2Cl)c1	·	2%	4.5µM*	·
COc1ccc(OCCN(C)Cc2c(O)ccc3ccccc23)cc1	-36%	0%	1.1µM*	-3%
Cc1ccc2cc3cc(C(=O)N4CCN(c5ccccc5)CC4)oc3nc2c1	·	3%	5%	·
COC(=O)c1[nH]c(C)c(/C(O)=C2\C(=O)C(=O)N(CCN3CCOCC3)C2c2ccc(C)o2)c1C (stereo unspecified)	-7%	-1%	?	-20%
CC1=C(/C=C/C(C)=C/C=C/C(C)=C/C(=O)O)C(C)(C)CCC1	73%	-10%	35µM*	-4%
CC1=C(c2ccccc2)SC2=NCCN21	-7%	1%	9%	-1%
Cc1cc2nnc(SCC(=O)NC3CCCCC3)n2c(N)n1	19%	3%	7%	2%
CC(=O)c1c(C)[nH]c(C(=O)CSc2nnc(-c3ccco3)n2Cc2ccccc2)c1C	88%	?	40µM*	-16%
CN(C(=S)NC(=O)c1ccc(F)cc1)C1CCCCC1	-25%	4%	3%	·
Cc1ccccc1N1CCN(CCC(=O)Nc2ccc(F)cc2)CC1	257%	-19%	40µM*	4%
COc1ccc(Cl)cc1NC(=O)Cn1nc(Cc2ccncc2)c2ccccc2c1=O	·	7%	2%	·
O=c1c(-c2ccccc2)nc2cnc(Nc3ccccc3)nc2n1Cc1cccs1	·	·	·	4%
O=C(OCC(=O)N1CCCC1=O)C1CCN(S(=O)(=O)c2c(Cl)cccc2Cl)CC1	93%	-6%	-4%	·
C=CCN1C(=O)c2ccc(C(=O)N(C)CC(=O)Nc3ccccc3Cl)cc2C1=O	-11%	-16%	4%	·
O=C(C[n+]1cc(Br)cc(Br)c1)c1cccc([N+](=O)[O-])c1	12%	4%	10µM*	?
CCc1[nH]c(=S)c(C#N)c(-c2ccccc2)c1C(=O)OC	16µM*	-4%	-4%	?
O=C(O)c1ccc2c(c1)C(=O)N([C@H](Cc1ccc3ccccc3c1)C(=O)O)C2=O	-13%	?	-3%	23%
Cc1cccc(NC(=O)CSc2nc3ccccc3c(=O)n2CC2CCCO2)c1 (stereo unspecified)	34%	·	·	·
O=C1CSC(=S)N1/N=C/c1ccc(Cl)c([N+](=O)[O-])c1	13µM*	5%	22µM*	15%
CN=C(NC1CCCCC1)c1ccc(Cl)cc1	-3%	-3%[57.1 µM]	1%	-2%
CCOc1ccc(Cc2n[nH]c(=S)n2N)cc1	-11%	1%	6%	?
C/C(=N\O)C(=O)C(CN1CCCCC1)CN1CCCCC1	-7%	4%	1.8µM*	-2%
O=C1CC(Sc2ccc(Cl)cc2)C(=O)N1c1ccc2c(c1)OCCO2 (stereo unspecified)	-4%	5%	4µM*	1%
